Experiments:
[1] = system: Human papillomavirus type 1a protein E7 (residues 44-93); test: small molecules binding HPV E7 44-93 – biochemical, small-molecule microarray, residues 44-93, 635 nm fluorescence, primary screen (AID 1108); conditions: fluorescence 635 nm, higher = more signal;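 note: E7 fragment applied at 1 µg/mL in TBST for 1 h at 4 C; score combines spot fluorescence with its signal to noise ratio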
[2] = hepatitis C replication reporter changes, two-sided – Huh7 cells, luciferase reporter, HCV replication inhibitor project, primary screen (AID 1109); conditions: Huh7 HCV replicon luciferase reporter, 48 h; higher = more signal;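 note: huh7 hepatoma cells harbouring a luciferase neomycin HCV replicon reporter; luciferase luminescence as measure of HCV replicon replication; test concentration not given here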
[3] = target: Left-right determination factor 2 (Homo sapiens) (UniProt O00292); test: small molecules binding LEFTY2 protein – biochemical, small-molecule microarray, 635 nm fluorescence scan, primary screen (AID 1110); conditions: higher = more signal
Left-right determination factor 2 (Homo sapiens), sequence (O00292 whole entry, looked up): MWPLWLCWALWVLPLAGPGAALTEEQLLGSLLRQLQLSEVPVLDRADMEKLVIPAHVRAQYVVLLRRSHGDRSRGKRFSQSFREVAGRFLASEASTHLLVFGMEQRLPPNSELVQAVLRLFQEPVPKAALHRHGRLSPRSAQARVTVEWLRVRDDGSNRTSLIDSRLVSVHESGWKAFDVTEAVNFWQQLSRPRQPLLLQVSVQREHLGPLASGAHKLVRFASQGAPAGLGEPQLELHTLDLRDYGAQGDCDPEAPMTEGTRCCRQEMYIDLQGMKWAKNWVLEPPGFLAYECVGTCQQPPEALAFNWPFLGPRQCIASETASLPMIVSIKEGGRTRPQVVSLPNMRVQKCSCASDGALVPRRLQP

[4] = target: Calmodulin-1 (Homo sapiens) (UniProt P0DP23); test: small molecules binding calmodulin-1 with EGTA – biochemical, small-molecule microarray, Cy5-labelled CALM1, profiling panel (AID 1111); conditions: Cy5-CALM1 binding fluorescence, higher = more signal;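 note: labelled calmodulin applied in Tris saline Tween buffer holding calcium plus EGTA and DTT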
[5] = target: Calmodulin-1 (Homo sapiens) (UniProt P0DP23); test: small molecules binding Ca-loaded calmodulin-1 – biochemical, small-molecule microarray, Cy5-labelled CALM1, plus calcium, artefact control for SMM control-protein annotation, profiling panel (AID 1112); conditions: Cy5-CALM1 binding fluorescence, higher = more signal;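 note: score merges spot fluorescence with signal to noise from triplicate slides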
[6] = probe aWnt5a binding to arrayed compounds – biochemical, biotinylated probe, 635/667 nm fluorescence, primary screen (AID 1113); conditions: small-molecule microarray, higher = more signal;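 note: score merges 667 nm fluorescence intensity with signal-to-noise per printed feature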
[7] = probe aShh binding to arrayed compounds – biochemical, biotinylated probe, 635/667 nm fluorescence, primary screen (AID 1114); conditions: small-molecule microarray, higher = more signal;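 note: probe is biotin-labelled aShh protein from a stem cell growth factor screen; measures binding of labelled protein to compounds printed on the slide; score merges feature fluorescence at 667 nm with signal-to-noise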
[8] = probe aNog binding to arrayed compounds – biochemical, biotinylated probe, 635/667 nm fluorescence, primary screen (AID 1115); conditions: small-molecule microarray, higher = more signal;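 note: probe is biotinylated aNog protein used at 0.15 µg/mL for 1 h at 4 C; z-score combines 667 nm fluorescence of each spot with its signal to noise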
[9] = target: Torsin-1A-interacting protein 1 (Homo sapiens) (UniProt Q5JTV8); test: compound microarray binding of lysate hLAP1 – cell lysate, small-molecule microarray, COS7 lysate, 635/667 nm fluorescence, primary screen (AID 1116); conditions: 635 nm fluorescence, higher = more signal
Torsin-1A-interacting protein 1 (Homo sapiens), sequence (Q5JTV8 whole entry, looked up): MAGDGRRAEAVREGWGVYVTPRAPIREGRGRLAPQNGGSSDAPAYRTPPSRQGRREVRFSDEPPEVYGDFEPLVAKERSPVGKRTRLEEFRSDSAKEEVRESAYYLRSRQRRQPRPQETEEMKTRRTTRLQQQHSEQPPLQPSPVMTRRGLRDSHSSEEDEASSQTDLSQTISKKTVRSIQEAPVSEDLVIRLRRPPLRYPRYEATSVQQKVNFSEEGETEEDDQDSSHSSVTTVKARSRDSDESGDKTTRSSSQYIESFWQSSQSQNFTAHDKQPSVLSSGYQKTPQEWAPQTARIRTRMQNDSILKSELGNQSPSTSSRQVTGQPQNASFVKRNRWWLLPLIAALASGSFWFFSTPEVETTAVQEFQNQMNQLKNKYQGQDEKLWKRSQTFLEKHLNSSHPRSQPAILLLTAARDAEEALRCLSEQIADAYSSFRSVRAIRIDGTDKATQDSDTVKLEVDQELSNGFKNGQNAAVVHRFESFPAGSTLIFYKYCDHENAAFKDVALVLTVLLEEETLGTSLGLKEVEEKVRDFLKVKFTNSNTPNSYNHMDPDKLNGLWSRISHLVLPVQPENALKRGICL

[10] = target: Alpha-bungarotoxin (Bungarus multicinctus) (UniProt P60615); test: compounds binding labelled alpha-BTX control protein – biochemical, small-molecule microarray, Alexa647 label, 635/667 nm fluorescence, artefact control for SMM control protein annotation, profiling panel (AID 1117); conditions: alpha-BTX-A647 binding fluorescence, higher = more signal
Alpha-bungarotoxin (Bungarus multicinctus), sequence (P60615 whole entry, looked up): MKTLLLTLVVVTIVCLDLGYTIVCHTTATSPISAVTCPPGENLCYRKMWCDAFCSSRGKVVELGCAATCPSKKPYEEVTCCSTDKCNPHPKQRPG

Row | Compound | composite z-score [1] | z-score [2] | composite z-score [3] | composite z-score [4] | composite z-score [5] | composite z-score [6] | composite z-score [7] | composite z-score [8] | composite z-score [9] | composite z-score [10]
1 | C[C@@H]1ON(c2ccccc2)[C@H](c2ccccc2)[C@H]1C(=O)O | -0.429 | 0.387 | 0.25 | 0.0717 | -0.124 | 0.0377 | -0.2 | 0.618 | 0.109 | 0.167
2 | Cc1ccc(S[C@]2(C(=O)NCc3ccccc3)CC(=O)N(Cc3ccccc3C(F)(F)F)[C@@H]2c2ccc(CO)cc2)cc1 | -0.0905 | -1.46 | -1.86 | -0.488 | 0.272 | -0.0778 | -0.221 | 0.381 | 0.328 | -0.191
3 | COC(=O)[C@@]1(Cc2ccccc2)[C@H]2c3cc(C(=O)N(C)C)n(Cc4ccc(S(C)(=O)=O)cc4)c3C[C@H]2CN1C(=O)c1ccccc1 | -1.1 | -0.912 | -0.115 | 1.69 | 1.11 | 0.0613 | 0.954 | 0.35 | 1.29 | 0.548
4 | CCOC(=O)C1=CC[C@@H](c2ccccc2)N(S(=O)(=O)c2ccc(C)cc2)[C@H]1c1ccccc1I | 0.77 | -0.839 | 0.316 | 1.82 | 0.944 | -0.0195 | -0.0769 | -0.327 | 0.911 | 1.19
5 | CC1CC/C=C\[C@H]2OC34C=CCN(CCN5CCOCC5)C(=O)[C@H]3N(CCCO)C(=O)[C@@H]4C2C(=O)O1 (stereo not given in full) | -0.591 | -0.945 | -0.573 | -0.589 | -0.565 | -0.192 | -0.214 | 0.144 | -0.181 | -1.02
6 | C=CCNC(=O)[C@@H]1[C@H]2C(=O)O[C@H](c3ccccc3)[C@H](c3ccccc3)N2[C@H](c2ccc(OCCO)cc2)[C@@]12C(=O)Nc1ccc(C#CC3(O)CCCCCC3)cc12 | 1.12 | -2.43 | 0.367 | 0.92 | 0.0835 | -0.0203 | -0.278 | 0.822 | 0.699 | 1.35
7 | O=C1C2C=CC(C(O)c3c(F)cccc3Cl)N(Nc3ccc([N+](=O)[O-])cc3)C2C(=O)N1c1ccccc1 (stereo not given) | 1.41 | 0.128 | 0.563 | 2.16 | 0.132 | -0.0222 | 0.23 | 0.803 | 1.6 | 0.676
8 | COC(=O)[C@@]1(Cc2ccc(F)cc2)[C@H]2c3cc(C(=O)N4CCCC4)n(Cc4ccccn4)c3C[C@H]2CN1C(=O)c1ccccc1 | 1.42 | -1.73 | -0.649 | 1.36 | 0.652 | 0.139 | 0.704 | 0.874 | 1.33 | 0.23
9 | N#Cc1ccc(NN2C(C(O)C3CC=CCC3)C=CC3C(=O)N(c4ccccc4)C(=O)C32)cc1 (stereo not given) | 1.48 | -0.137 | 0.0779 | 0.0301 | -0.753 | -0.13 | 0.0639 | 0.313 | 0.102 | 1.17
10 | CCOC(=O)C1=CC[C@@H](c2ccc(OC)cc2)N(S(=O)(=O)c2ccc(C)cc2)[C@H]1CC | 1.18 | -2.44 | 0.349 | 1.84 | 0.436 | 0.0438 | -0.221 | 1.48 | 0.482 | 1
11 | CCCC=C(CCC)[C@@H](NC(=O)c1ccc(C(F)(F)F)cc1)c1ccc(C(F)(F)F)cc1 | 1.36 | -1.5 | -0.203 | 1.72 | 1.09 | 0.253 | 0.778 | 1.78 | 0.926 | 0.942
12 | CCOC(=O)C[C@H]1[C@H](OC(=O)c2ccccc2-c2ccccc2)[C@@H](NC(=O)C2CCCCC2)c2cc(OCCCO)ccc2N1C(=O)c1ccc2ccccc2n1 | 1.31 | -1.71 | 0.358 | 0.236 | -0.24 | -0.0087 | 0.0611 | 0.0707 | -0.0006 | 0.026
13 | [N-]=[N+]=Nc1ccccc1C[C@@]1(C(=O)NCc2ccccc2)N=C(c2ccc(OCCCO)cc2)O[C@@H]1c1ccccc1N=[N+]=[N-] | -0.334 | -3.01 | -0.0656 | 1.69 | 0.683 | 0.33 | 0.171 | 1.18 | 1.19 | 1.97
14 | CO[C@H]1O[C@H](CO)[C@@H](OC(=O)Nc2ccc3c(c2)OCO3)[C@H](OC(=O)Nc2ccccc2-c2ccccc2)[C@H]1OC(=O)Nc1ccccc1-c1ccccc1 | 1.08 | -3.79 | -0.0829 | 1.54 | -0.243 | 0.288 | -0.273 | 0.747 | 2.06 | 0.557
15 | CN(C)C(=O)[C@]1(Cc2ccccc2)N=C(c2ccc(OCCCO)cc2)O[C@@H]1c1ccccc1CN=[N+]=[N-] | 1.41 | -2.79 | -0.273 | 1.09 | 0.781 | 0.027 | 0.116 | -0.294 | 1.62 | 1.15
16 | CCOC(=O)C1=CC[C@@H](c2ccc(OC)cc2)N(S(=O)(=O)c2ccc(C)cc2)[C@H]1c1ccc(C)cc1 | 1.33 | -0.12 | -0.0746 | 0.783 | 0.894 | 0.0509 | 0.216 | -0.201 | 0.467 | 0.611
17 | CC(C)C(=C=CC[C@H](O)c1ccccc1OCCO)C[C@H](O)COCc1ccccc1 | 0.257 | -1.88 | -0.274 | 0.444 | -0.457 | -0.128 | -0.0681 | -0.391 | -0.251 | 0.257
18 | OCCCC1=CC(c2ccc(CN3CCCC3)cc2)N(Cc2cccc(OC(F)(F)F)c2)CC1 (stereo not given) | -0.526 | -4.72 | -0.103 | -0.197 | 0.769 | -0.096 | -0.0769 | -0.0898 | 0.779 | -0.371
19 | COCCOC(=O)N1C(=O)[C@@]2(c3cc(C#CCC(C(=O)OC)C(=O)OC)ccc31)[C@H](c1ccc(O)cc1)N1[C@H](c3ccccc3)[C@H](c3ccccc3)OC(=O)[C@H]1[C@@H]2C(=O)Nc1nc2ccccc2s1 | 1.11 | -0.149 | 0.616 | 1.38 | -0.563 | -0.0684 | -0.017 | 0.112 | 0.83 | 2.23
20 | COC(=O)[C@@]1(Cc2ccccc2)N=C(c2ccc(OCCCO)cc2)O[C@H]1c1ccccc1CN=[N+]=[N-] | 1.36 | -3.42 | 0.024 | -0.0422 | -0.193 | -0.0792 | -0.153 | -0.593 | 0.757 | 0.537
21 | C=CC[C@@]1(C(=O)OC)N=C(c2ccc(OCCCO)cc2)O[C@@H]1c1ccccc1N=[N+]=[N-] | 1.48 | -0.992 | 0.684 | 0.17 | -0.483 | 0.0433 | 0.313 | 0.604 | 1.66 | 1.43
22 | C=CCN1Cc2ccccc2[C@H]2OC(c3ccc(OCCCO)cc3)=N[C@@]2(CCS(=O)(=O)c2ccccc2)C1=O | 1.26 | -1.56 | 0.62 | 1.64 | 0.472 | 0.0704 | -0.0056 | -0.0831 | 1.49 | 1.21

Reference: PubChem BioAssay
